# Assay outcomes: PubChem BioAssay, Broad Institute
# Tg IFNy HTS: blocks Toxoplasma gondii growth in the presence of IFN-gamma; activity change, negative = inhibition, % (test concentration not listed); Toxoplasma gondii growth in IFN-gamma-treated host cells; stronger effect = lower value; 3.8% of 69,000 active; in the data active = activity change below about -70%, passing the limit was not always enough;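 also: host cells are HeLa cells infected with Toxoplasma gondii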
# The depositor's hits bear a star; ! = a repeat was not active. This excerpt belongs to a sample that is enriched for hits.
SMILES,Tg IFNy HTS
NC(=O)c1cnc(N[C@@H]2CCCC[C@@H]2N)nc1Nc1cccc(-n2nccn2)c1,-26
COc1ccc(-c2nc(CCNC(=O)c3ccc(OC)cc3OC)cs2)cc1,42
CCOc1ccc(Nc2nc(-c3ccc(OC)cc3)nc3ccccc23)cc1,-43
COc1ccc(NC(=O)N[C@@H]2CC[C@@H](CCNC(=O)CN3CCOCC3)O[C@H]2CO)cc1,-4
O=C(Nc1cccc(Cl)c1)N1CCCC1,10
CCOCc1cnc2n1CCN(C(=O)COc1ccccc1)C2C (stereo not drawn),-6
CC(C)(C)c1csc(=S)n1CCc1ccc(Cl)cc1,-87*
O=C(CSc1cccc2cccnc12)OCC(=O)c1ccccc1,-89*
CC1CN(CC(=O)NCc2ccc3c(c2)OCO3)Cc2cc(Cl)ccc2O1 (stereo not drawn),3
Cc1cccc(N2C(=O)CC(Sc3nnc(C)s3)C2=O)c1 (stereo not drawn),-5
Cc1ccccc1OCC(=O)NCCc1csc(-c2ccc(F)cc2)n1,23
CCC1(O)CCCN(c2nc(C)cc(C3CCC3)n2)C1 (stereo not drawn),9
COCCn1nnnc1C(c1cccs1)N1CCN(c2cc(C)ccc2C)CC1 (stereo not drawn),-95*
COc1ccc(Cl)cc1C(=O)Nc1ccc2c(c1)CCC(=O)N2C,44
COc1ccc(S(=O)(=O)N2C[C@H](O)COC[C@H]3O[C@@H](CC(=O)N[C@@H]4CCN(Cc5ccccc5)C4)CC[C@@H]32)cc1,-14
CC(C)OCCCNC(=O)c1nc(-c2ccc(Cl)cc2)n2c1CCCCC2,-47
O=C(Nc1ccc(OC(F)(F)F)cc1)OCc1ccc(C#Cc2ccccc2)s1,-83*
COCCN1C(=O)CCc2cc(NC(=O)c3cccc(C(F)(F)F)c3)ccc21,-51
CC(=O)N1C[C@H](NC(=O)C2CC2)C2OCCCC21 (stereo partly drawn),10
COc1ccc(OC)c(CN(Cc2cnn(C)c2)Cc2ccco2)c1,-22
CC(=O)c1cc(CC(=O)N2Cc3cnn(CCO)c3C2)cs1,13
COc1ccccc1C(=O)Nc1ccc2c(c1)C(=O)N(C)[C@H]1CC[C@H](CC(=O)Nc3cc(F)ccc3F)O[C@@H]1CO2,-40
COc1cccc2c(=O)c(C(=O)NCc3cccnc3)c[nH]c12,-8
N#Cc1ccc(Oc2nc3cc(Cl)ccc3s2)cc1,37
Cc1cc(C)nc(N2CCCN(C(=O)Cc3cccs3)CC2)n1,-7
SMILES,Tg IFNy HTS
COc1cccc2cc(C(=O)Nc3cnn(Cc4cccc(F)c4)c3)c(C)nc12,2
Cc1ccc(-c2nc(Cn3nnc(C(=O)NCc4ccc(Br)cc4)c3C)c(C)o2)cc1,-68
CC(=O)ON(CC(=O)Nc1ccccc1C(=O)c1ccccc1)C(C)=O,-77*
CCN(CC)CCCNC(=O)c1ccc(-c2nc(CN3CCN(c4ccccc4)CC3)c(C)o2)cc1,-104*
O=C(c1ncn[nH]1)N(Cc1cccc(Cl)c1)C1CC1,2
O=C(CN1CCOCC1)Nc1ccc(Oc2ccccc2)cc1,23
COc1ccc(-c2nc(Cn3nnc(C(=O)Nc4ccc(F)c(F)c4)c3C)c(C)o2)c(OC)c1,0
Cc1ccc(-c2nc(CSc3nc4c(=O)[nH]cnc4n3-c3ccccc3)c(C)o2)cc1,-104*
CC(C)Oc1ccc(-c2cnc3c(-c4ccnc5ccccc45)cnn3c2)cc1,-76*
CN(C)C(=O)[C@]12CCCN(C(=O)c3ccccn3)C[C@@H]1CN(c1ccccn1)C2,4
Cc1ccc(CC2(NC(=O)C(C)N3CCCC3=O)CC2)cc1 (stereo not drawn),-11
Cc1ccc(C)n1NC(=O)c1ccccc1O,-95*
O=C(N[C@H]1C=C[C@@H](CC(=O)N2CCN(c3ccccc3)CC2)O[C@@H]1CO)c1ccccc1,15
Cc1noc(C)c1NC(=O)N1C[C@H](O)COC[C@H]2O[C@H](CC(=O)N3CCc4ccccc4C3)CC[C@@H]21,-45
COc1ccc(NC(=O)c2c(NS(=O)(=O)c3ccc(C)cc3)csc2C)cc1,14
Clc1ccc(SCc2csc(-c3ccno3)n2)cc1,-23
CCOC(=O)NC(Nc1ccc(C(C)C)cc1)(C(F)(F)F)C(F)(F)F,-50
Cc1oc(-c2ccc(C(=O)NCCc3ccc(Cl)cc3)cc2)nc1CN1CCc2ccccc21,-64
Cc1nc(-c2noc3ccc(C(=O)N(C)C)cc23)co1,-51
Cc1oc(-c2ccc(C(=O)NCCc3cccs3)cc2)nc1CN1CCc2ccccc21,-89*
Cc1cnn(Cc2nc(-c3ccc(NC(=O)c4cc(C)on4)cc3)oc2C)c1,-95*
S=C(NCc1csc2ccccc12)c1ccccc1,-78*
Cc1ccc(CN2CCC3(CC2)CCN(c2cnn(C)c2)C3=O)cc1,-3
Nc1nnc(SCc2c(Cl)cccc2Cl)s1,80
CC1CC(C)CN(C(=O)c2nc(-c3cccc(F)c3)n3c2CCCCC3)C1 (stereo not drawn),-54
SMILES,Tg IFNy HTS
Cc1cc(Cc2c(F)cccc2F)cc(C2CCN(C(=O)CC3CCCCO3)CC2)n1 (stereo not drawn),-20
CCOc1ccc(CNC(=O)c2nc(Nc3ccc(CC)cc3)c3ccccc3n2)cc1,44
COc1cc2c(cc1OC)C(C)=NC1(CCCCC1)C2,24
COc1ccc(C(=O)Nc2ccc(-c3nc(Cn4cc(C)cn4)c(C)o3)cc2)cc1F,34
Cc1ccc(C)c(CN2CCC3(CC2)N=C(c2ccc(Cl)cc2)C(=O)N3)c1,107
CN1c2ccc(C#Cc3cccnc3)cc2[C@@H]2[C@@H](CCN2C(=O)c2cccc(F)c2)[C@@H]1CO,-53
CSc1ccc(C2c3[nH]c4ccccc4c3CCN2C(=O)c2ccc(Cl)cc2)cc1 (stereo not drawn),60
CCc1cccc(NC(=O)CN2C(=O)CCc3cc(S(=O)(=O)N4CCCCC4C)ccc32)c1 (stereo not drawn),-77*
COc1cccc(NC(=O)c2ccc3c(c2)[nH]c(=O)n3C2CCCCC2)c1,-83*
CCCCOC(=O)c1ccc(NC(=O)CSc2nnnn2C2CCCCC2)cc1,13
Cc1oc(C2CCN(S(=O)(=O)c3cccc(F)c3)CC2)nc1C(=O)N1CCCC1,13
CN1CCC2(c3ccccc3)CCN(S(C)(=O)=O)CC12 (stereo not drawn),27
COc1ccc(-c2noc(CCc3ccccc3)n2)cc1,114
COC(=O)c1cnc(SCC(=O)Nc2cccc(Cl)c2)n1C,34
COCC1(C(=O)Nc2cccc(NC(=O)c3ccccc3OC)c2)CCC1,-2
